According to PubChem BioAssay (EPA / NIEHS):
Several values for one entry are separate records, joined by “and”; a condition that tells them apart may be missing. Equal entries are not always repeated. A structure can be active in one record and inactive in another. Activity calls are given as the source filed them. Rule for the calls: active = hit-call score of the fitted dose curve at least 0.9, where 1 is the maximum; inactive = score below 0.9.

Experiments:
Conditions in all cases: mRNA level, 48 h; actives raise or lower the signal
[1] = read-out: Apolipoprotein A-V (APOA5) gene, APOA5 (gene 116519); assay: LTEA_HepaRG_APOA5: Life Technologies and Expression Analysis (LTEA) Assay for Apolipoprotein A-V (APOA5) gene using HepaRG (AID 2283474)
In short: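 Differentiated HepaRG cells in serum-free induction medium, exposed 48 h in duplicate to eight half-log concentrations topping at 100 uM (0.5% DMSO). APOA5 mRNA by Fluidigm TaqMan qRT-PCR, normalized to ACTB, GAPDH and POLR2A; bidirectional fit versus DMSO.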

[2] = read-out: Apoptosis regulator Bcl-2 (Homo sapiens) (UniProt P10415); assay: LTEA_HepaRG_BCL2: Life Technologies and Expression Analysis (LTEA) Assay for Bcl-2 gene using HepaRG (AID 2283475);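 note: BCL2 transcript by TaqMan qRT-PCR normalised to ACTB GAPDH and POLR2A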
In short: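 Expression change of BCL2 mRNA in HepaRG after 48 h dosing, quantified by TaqMan qRT-PCR against three endogenous controls. Concentration-response used eight points up to 100 uM, vehicle 0.5% DMSO.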

[3] = read-out: Bcl-2 (BID) gene, BID (gene 637); assay: LTEA_HepaRG_BID: Life Technologies and Expression Analysis (LTEA) Assay for Bcl-2 (BID) gene using HepaRG (AID 2283476)
In short: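 Gain or loss of BID expression is fitted relative to 0.5% DMSO vehicle. Human HepaRG liver cells received a 48 h chemical exposure over an eight-point concentration range.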

[4] = read-out: Cytochrome P450 (CYP24A1), CYP24A1 (gene 1591); assay: LTEA_HepaRG_CYP24A1: Life Technologies and Expression Analysis (LTEA) Assay for Cytochrome P450 (CYP24A1) using HepaRG (AID 2283478)
In short: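 HepaRG cells plated 48 h, then exposed in duplicate in serum-free induction medium for 48 h to 8-point half-log series from 100 uM in 0.5% DMSO. CYP24A1 mRNA by Fluidigm qRT-PCR, normalized to ACTB, GAPDH, POLR2A; bidirectional fit versus DMSO.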

[5] = read-out: Cytochrome P450 (CYP1A2), CYP1A2 (gene 1544); assay: LTEA_HepaRG_CYP1A2: Life Technologies and Expression Analysis (LTEA) Assay for Cytochrome P450 (CYP1A2) using HepaRG (AID 2283479)
In short: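 Differentiated human HepaRG cells in serum-free induction medium exposed 48 hours in duplicate to 8 half-log concentrations from 100 uM, 0.5% DMSO. CYP1A2 mRNA quantified by qRT-PCR, normalized to ACTB, GAPDH and POLR2A; bidirectional fitting versus DMSO.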

[6] = read-out: cysteine-aspartic acid protease (CASP8), CASP8 (gene 841); assay: LTEA_HepaRG_CASP8: Life Technologies and Expression Analysis (LTEA) Assay for cysteine-aspartic acid protease (CASP8) using HepaRG (AID 2283480)
In short: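 HepaRG, 48 h exposure, duplicate wells; 8 conc, half-log from 100 uM, 0.5% DMSO. Serum-free induction medium. CASP8 mRNA by TaqMan qRT-PCR, norm. ACTB/GAPDH/POLR2A; gain/loss fitted vs DMSO.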

[7] = read-out: Cytochrome P450 (CYP2B6), CYP2B6 (gene 1555); assay: LTEA_HepaRG_CYP2B6: Life Technologies and Expression Analysis (LTEA) Assay for Cytochrome P450 (CYP2B6) using HepaRG (AID 2283481)
In short: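 Differentiated human HepaRG cells in serum-free induction medium, dosed in duplicate for 48 h over 8 half-log concentrations topping at 100 uM (0.5% DMSO). CYP2B6 mRNA measured by TaqMan qRT-PCR, normalized to ACTB, GAPDH, POLR2A; bidirectional fit versus DMSO.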

[8] = read-out: Cytochrome P450 2C19 (Homo sapiens) (UniProt P33261); assay: LTEA_HepaRG_CYP2C19: Life Technologies and Expression Analysis (LTEA) Assay for CYP2C19 using HepaRG (AID 2283482)
In short: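 Differentiated HepaRG cells in serum-free induction medium exposed 48 h in duplicate, 8 concentrations from 100 uM by half-log steps in 0.5% DMSO. CYP2C19 mRNA measured by TaqMan qRT-PCR, normalized to ACTB, GAPDH, POLR2A. Bidirectional fit versus DMSO.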

[9] = read-out: CYP2C8 (gene 1558); assay: LTEA_HepaRG_CYP2C8: Life Technologies and Expression Analysis (LTEA) Assay for CYP2C8 using HepaRG (AID 2283483)
In short: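 CYP2C8 mRNA induction or loss, by qRT-PCR normalized to ACTB/GAPDH/POLR2A, is read in HepaRG cells after 48 h treatment. Concentrations run from 100 uM down in half-log dilutions, with 0.5% DMSO as vehicle and baseline.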

[10] = read-out: Caspase-3 (Homo sapiens) (UniProt P42574); assay: LTEA_HepaRG_CASP3: Life Technologies and Expression Analysis (LTEA) Assay for cysteine-aspartic acid protease (CASP3) using HepaRG (AID 2283477)
In short: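 Differentiated HepaRG cells, plated 48 h, were treated in duplicate in serum-free induction medium for 48 h with eight half-log concentrations up to 100 uM in 0.5% DMSO. CASP3 mRNA measured by qRT-PCR, normalized to ACTB, GAPDH, POLR2A.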

Measured: AC50

Chain of Apoptosis regulator Bcl-2 (Homo sapiens) (P10415 whole entry, looked up): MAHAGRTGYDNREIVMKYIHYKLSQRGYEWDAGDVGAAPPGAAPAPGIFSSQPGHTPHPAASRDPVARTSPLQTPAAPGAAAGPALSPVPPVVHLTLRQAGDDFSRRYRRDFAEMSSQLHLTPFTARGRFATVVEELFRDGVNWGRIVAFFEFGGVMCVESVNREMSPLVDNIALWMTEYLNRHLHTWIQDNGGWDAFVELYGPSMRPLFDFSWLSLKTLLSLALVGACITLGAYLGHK
Chain of Caspase-3 (Homo sapiens) (P42574 whole entry, looked up): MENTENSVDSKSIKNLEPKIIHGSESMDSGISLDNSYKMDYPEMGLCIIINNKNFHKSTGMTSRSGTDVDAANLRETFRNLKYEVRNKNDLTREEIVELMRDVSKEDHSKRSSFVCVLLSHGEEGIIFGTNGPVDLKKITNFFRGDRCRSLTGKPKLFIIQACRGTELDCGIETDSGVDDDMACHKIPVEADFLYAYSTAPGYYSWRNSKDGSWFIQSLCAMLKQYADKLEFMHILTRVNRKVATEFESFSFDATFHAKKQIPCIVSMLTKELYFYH
Chain of Cytochrome P450 2C19 (Homo sapiens) (P33261 whole entry, looked up): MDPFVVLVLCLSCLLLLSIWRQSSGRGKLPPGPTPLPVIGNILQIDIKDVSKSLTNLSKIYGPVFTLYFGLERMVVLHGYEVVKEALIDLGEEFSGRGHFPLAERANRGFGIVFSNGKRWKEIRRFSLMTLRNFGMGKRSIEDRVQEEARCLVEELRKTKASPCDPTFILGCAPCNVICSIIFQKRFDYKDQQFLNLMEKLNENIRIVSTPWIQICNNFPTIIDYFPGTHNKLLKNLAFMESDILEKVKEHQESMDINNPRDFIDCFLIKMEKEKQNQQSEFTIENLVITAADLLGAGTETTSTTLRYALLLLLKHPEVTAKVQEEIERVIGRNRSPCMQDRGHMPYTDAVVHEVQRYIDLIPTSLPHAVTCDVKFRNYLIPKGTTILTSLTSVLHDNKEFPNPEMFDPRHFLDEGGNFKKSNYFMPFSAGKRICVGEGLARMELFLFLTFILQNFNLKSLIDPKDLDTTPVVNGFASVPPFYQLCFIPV

CCOC(=O)CC(SP(=S)(OC)OC)C(=O)OCC (configuration not stated)
active: [5] 13.8 µM | [7] 50 µM
not listed: [10]
inactive: all other assays above

CNC(=S)S
active: [5] 50 µM | [7] 29.7 µM
not listed: [10]
inactive: all other assays above

C=CC1(C)OC(=O)N(c2cc(Cl)cc(Cl)c2)C1=O (configuration not stated)
active: [5] 18.8 µM | [7] 7.99 µM | [8] 18.4 µM | [9] 16.7 µM
not listed: [2]
inactive: all other assays above

OC(c1ccc(Cl)cc1)(c1cncnc1)c1ccccc1Cl (configuration not stated)
inactive: [3] | [10] | [4]
active: [1] 72.9 µM | [5] 86.6 µM | [6] 50 µM | [7] 91.3 µM | [8] 89.6 µM | [9] 83.6 µM

C=CCC1=C(C)C(OC(=O)C2C(C=C(C)C)C2(C)C)CC1=O (configuration not stated)
inactive: [1] | [2] | [3] | [10] | [4] | [5] | [6] | [8] | [9]
active: [1] 0.000839 µM | [7] 12.1 µM and 90.6 µM and 11.7 µM | [8] 91.5 µM | [9] 85.6 µM

CNC(=O)ON=CC(C)(C)SC
active: [7] 50 µM
not listed: [2] | [10]
inactive: all other assays above

Fc1ccc(Oc2ccnc3cc(Cl)cc(Cl)c23)cc1
active: [5] 14.1 µM | [7] 11.9 µM | [9] 86.6 µM
not listed: [2] | [10]
inactive: all other assays above

N#Cc1cc(Br)c(O)c(Br)c1
active: [1] 21.2 µM | [2] 10 µM | [5] 12.9 µM | [6] 23.6 µM | [7] 9.97 µM | [8] 13.9 µM | [9] 25.3 µM
inactive: [3] | [4]

COc1nc(NC(C)C)nc(NC(C)C)n1
active: [5] 44.9 µM | [7] 6.01 µM | [8] 9.99 µM
not listed: [2] | [10]
inactive: all other assays above

C=CCC1=C(C)[C@@H](OC(=O)[C@@H]2[C@@H](C=C(C)C)C2(C)C)CC1=O
active: [7] 85.4 µM
not listed: [2] | [10]
inactive: all other assays above

CCOC(=O)C(Cl)Cc1cc(-n2nc(C)n(C(F)F)c2=O)c(F)cc1Cl (configuration not stated)
active: [7] 50 µM | [8] 41.1 µM | [9] 23.3 µM
not listed: [2] | [10]
inactive: all other assays above

CCNc1nc(Cl)nc(NCC)n1
active: [5] 50 µM | [7] 11.3 µM
not listed: [2] | [10]
inactive: all other assays above

CCCC1COC(Cn2cncn2)(c2ccc(Cl)cc2Cl)O1 (configuration not stated)
active: [1] 47.4 µM | [5] 50 µM | [7] 30.9 µM | [8] 74.5 µM | [9] 36.4 µM
inactive: [3] | [4] | [6]

N#Cc1nn(-c2c(Cl)cc(C(F)(F)F)cc2Cl)c(N)c1S(=O)C(F)(F)F (configuration not stated)
active: [1] 54.4 µM | [5] 58.3 µM | [7] 28.9 µM | [8] 29.9 µM | [9] 33 µM
inactive: [3] | [4] | [6]

CON(C)C(=O)Nc1ccc(Cl)c(Cl)c1
active: [5] 29.8 µM | [7] 24 µM | [8] 65.1 µM
not listed: [2] | [10]
inactive: all other assays above

Cc1ccc(-c2c(Cl)nc(C#N)n2S(=O)(=O)N(C)C)cc1
inactive: [3] | [5]
active: [1] 74.2 µM | [4] 0.01 µM | [6] 89.8 µM | [7] 5 µM | [8] 5.98 µM | [9] 9.33 µM

CC(Oc1ccc(Cl)cc1Cl)C(=O)O (configuration not stated)
not listed: [2] | [10]
inactive: all other assays above

O=C(Nc1ccccc1)Nc1ccnc(Cl)c1
inactive: [3] | [4] | [6] | [9]
active: [1] 71.9 µM | [5] 25.8 µM | [7] 88.4 µM | [8] 79 µM

Cc1cc(Cl)ccc1OCC(=O)O
active: [5] 50 µM | [7] 25.5 µM | [8] 24.3 µM | [9] 19.9 µM
inactive: [1] | [3] | [4] | [6]
